# Among all 310,000 compounds or so, about 14,000 (4.5%) showed an effect of 50% or more. The effect is printed as a negative number. What follows is part of a selection rich in strong results, with near analogues and random picks from the rest.
# Molecular target: human ether-à-go-go-related gene (hERG) potassium channel (human, UniProt Q12809)
# Test: primary screen, population patch clamp on CHO cells stably expressing hERG; higher = less effect of the substance
# Method: Briefly, Chinese hamster ovary (CHO) cells stably expressing the hERG channel were dislodged from tissue culture flasks and dispensed into PPC plates. […] During the recording, background leak currents were estimated by a 100 ms step to -80 mV from an initial holding potential of -70 mV and subtracted from the subsequent current measurement. The campaign was conducted in two phases using slight differences in recording protocol. In the first phase, the initial voltage pulse used a 100 ms step to -30 mV from a holding potential of -70 mV, a 2 s conditioning step to +25 mV, and a 2 s test step to -30 mV. During the second phase of the screen, the potential during the conditioning step was raised to +45 mV. In both phases of the campaign, a secondary voltage pulse was applied using the same parameters as the second phase initial pulse. The initial and secondary pulses were applied in the absence of compound, and upon application of 1 μM and 10 μM test concentrations. […]
# 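Further: peak tail current of the secondary pulse compared with the same well before compound.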
# Sequence of human ether-à-go-go-related gene (hERG) potassium channel (Q12809 whole entry, looked up): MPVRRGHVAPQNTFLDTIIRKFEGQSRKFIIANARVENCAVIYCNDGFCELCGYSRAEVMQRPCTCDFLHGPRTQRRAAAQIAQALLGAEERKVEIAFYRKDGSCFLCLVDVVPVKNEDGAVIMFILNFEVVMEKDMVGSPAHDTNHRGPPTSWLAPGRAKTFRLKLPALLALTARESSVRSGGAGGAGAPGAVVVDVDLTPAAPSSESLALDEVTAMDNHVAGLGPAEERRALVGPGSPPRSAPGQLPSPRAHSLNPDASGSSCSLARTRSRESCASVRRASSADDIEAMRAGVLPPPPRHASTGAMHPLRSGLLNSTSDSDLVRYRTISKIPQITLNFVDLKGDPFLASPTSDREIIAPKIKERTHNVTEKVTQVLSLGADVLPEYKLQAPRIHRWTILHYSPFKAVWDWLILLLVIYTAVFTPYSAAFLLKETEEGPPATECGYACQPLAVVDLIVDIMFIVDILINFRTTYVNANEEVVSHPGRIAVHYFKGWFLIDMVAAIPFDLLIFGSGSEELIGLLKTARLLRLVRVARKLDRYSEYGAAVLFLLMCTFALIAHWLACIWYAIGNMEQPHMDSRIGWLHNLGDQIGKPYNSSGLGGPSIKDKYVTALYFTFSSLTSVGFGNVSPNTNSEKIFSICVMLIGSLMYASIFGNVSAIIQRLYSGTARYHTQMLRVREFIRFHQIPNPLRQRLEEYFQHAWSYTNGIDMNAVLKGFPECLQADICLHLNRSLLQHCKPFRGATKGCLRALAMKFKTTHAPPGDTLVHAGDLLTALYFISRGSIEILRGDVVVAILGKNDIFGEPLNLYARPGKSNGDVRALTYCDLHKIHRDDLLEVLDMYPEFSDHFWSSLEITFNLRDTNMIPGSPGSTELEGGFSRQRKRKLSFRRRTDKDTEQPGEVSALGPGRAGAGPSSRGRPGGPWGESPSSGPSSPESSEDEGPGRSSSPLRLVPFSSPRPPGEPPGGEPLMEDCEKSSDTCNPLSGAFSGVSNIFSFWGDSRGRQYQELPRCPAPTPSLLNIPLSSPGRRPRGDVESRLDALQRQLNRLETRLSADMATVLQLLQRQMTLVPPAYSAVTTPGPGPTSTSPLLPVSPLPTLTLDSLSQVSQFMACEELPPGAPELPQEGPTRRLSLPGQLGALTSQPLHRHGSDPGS
row,SMILES,"hERG current change (%, negative = inhibition) at 10uM [%]"
1,O=C(c1ccncc1)N1CCN(C(=O)c2cccs2)CC1,6.46
2,Cc1noc(C)c1-c1nnc(-c2ccc(C(F)(F)F)cc2)o1,4.76
3,O=C(NCc1cccnc1)/C(=C/c1ccc(-c2cccc(C(F)(F)F)c2)o1)NC(=O)c1ccccc1,-74.1
4,COCCCNC(=O)c1ccc(Cn2c(=O)c3ccccc3n(CC(=O)NCc3ccco3)c2=O)cc1,6.71
5,O=c1ccc(-c2nc3ccccc3n2Cc2ccc(Cl)cc2)c[nH]1,-76
6,CN1C(=O)/C(=C/c2cccc(Cl)c2)Sc2ccc(C(=O)N3CCOCC3)cc21,-50.3
7,COc1ccc(CNC(=O)CCn2c(=O)c3cccn3c3ccc(F)cc32)cc1,-7.82
8,CCC(C)n1c(-c2cccc(S(=O)(=O)N(CC)CC)c2)n[nH]c1=S (centres unmarked),26.6
9,COc1ccc(NC(=S)Nc2cccnc2)c(OC)c1,8.2
10,COc1cc2cc(C(c3nnnn3Cc3ccc(F)cc3)N3CCCCCC3)c(=O)[nH]c2cc1OC (centres unmarked),-74
11,Cc1noc(/C=C/N(C)C)c1S(=O)(=O)N1CCCC(C(=O)NC2CCCCC2C)C1 (centres unmarked),-25.5
12,O=C1CC2(CCN(C(=O)c3c(F)cccc3Cl)CC2)Oc2ccccc21,-41.2
13,COc1ccccc1NC(=O)c1ccc2c(c1)C(=O)N(c1ccccc1OC)C2=O,5.55
14,Cc1cccc(CSc2nc3c(c(-c4cccs4)c2C#N)CN(C)CC3)c1,-13.1
15,CC(=O)N1CCc2cc(Br)cc(S(=O)(=O)NCc3ccccn3)c21,7.02
16,CC1=C(C(=O)Nc2cc(C(=O)NCCC(C)C)ccc2C)SCCO1,-52.4
17,O=C(N[C@@H]1CCC(=O)N(CC[C@H](Sc2ccc(Br)cc2)c2ccccc2)CC1)OCc1ccccc1,0.417
18,Cc1ccc(-n2c(SCc3ccc(C#N)cc3)nnc2-c2ccccn2)cc1,-48.7
19,COc1ccccc1NC(=O)CCN1C(=O)C2CC=C(Cl)CC2C1=O (centres unmarked),-2.46
20,CC(=O)c1cccc(NC(=O)CN(C)S(=O)(=O)c2ccccc2)c1,-11.5
21,CN(CCOc1ccccc1)C(=S)Nc1ccc(OC(F)F)cc1,-55.2

row,SMILES,"hERG current change (%, negative = inhibition) at 10uM [%]"
1,CN(CC(=O)Nc1cccc(C#N)c1)Cc1ccc(Cl)cc1,-34.1
2,O=C(c1cccc(F)c1)N1CCN(c2ccc([N+](=O)[O-])c(N3CCOCC3)c2)CC1,-25
3,CCOC(=O)c1[nH]c(C)c(C(=O)N2CCc3ccccc32)c1C,-12.6
4,CC(Sc1cnc2ccccc2n1)C(=O)O (centres unmarked),15.9
5,O=c1[nH]c(Cl)ccc1CN1CCOCC1,14.5
6,CCN1CCCC1CNC(=O)CN1C(=O)COc2ccc(C)cc21 (centres unmarked),-12.4
7,Cc1ccc(NC(=O)CS(=O)(=O)c2c[nH]c3ccccc23)c(C)c1,11.9
8,Br.Cc1cccc(C2CN(C)CCc3c2cc(O)c(O)c3Cl)c1 (centres unmarked),-51.1
9,Cc1cc(=O)oc2cc(NC(=O)c3ccccc3C(=O)O)ccc12,15.7
10,COC(=O)c1ccc(C(=O)N2CCCC(CNC(=O)c3ccc(F)cc3)C2)cc1 (centres unmarked),-5.82
11,Cc1ccc(N=C2C(=S)N(c3ccc(C)cc3)C(=N)N2/N=C/c2ccc(Cl)cc2)cc1,-6.29
12,Fc1ccc2c(-c3cccc(C(F)(F)F)c3)c(-c3ccccc3)ncc2c1,14.1
13,O=C(CSc1nccc(=O)[nH]1)Nc1ccc2c(c1)OCCO2,51.6
14,CC(=O)NCCNc1nc2c(-c3cccc(C)c3)nnn2c2ccccc12,12.8
15,CC(=O)c1ccc(Nc2ncnc3c2oc2ccccc23)cc1,7.05
16,Cl.Clc1ccc(CN2C3=NCCN3c3ccccc32)cc1Cl,-75.9
17,O=C(NC(NC1CCS(=O)(=O)C1)C(=O)c1ccccc1)c1ccc(Cl)cc1 (centres unmarked),-51.6
18,O=C(NCCOc1ccc(Cl)cc1)C1CC(=O)N(c2ccc(F)cc2)C1 (centres unmarked),-69.4
19,CCCC1(CCC)C(=O)NC(=NCCc2ccc(OC)c(OC)c2)NC1=O,13.4
20,Cc1cc(C)n2nc(C)c(-c3ccc(Cl)cc3)c2n1,27.1
21,CCOC(=O)c1[nH]c2ccc(Br)cc2c1NC(=O)CCN1CCN(C(=O)OCC)CC1,-44

row,SMILES,"hERG current change (%, negative = inhibition) at 10uM [%]"
1,O=C(NCCCN1CCN(Cc2ccccc2)CC1)c1nnc(Cc2c(F)cccc2Cl)o1,-63.1
2,O=C(NP(=O)(N1CCOCC1)N1CCOCC1)C1=C(N2CCOCC2)/C(=C\c2ccccc2)CC1,18.1
3,COc1cccc(CN(C)CC(O)COc2cc(Cl)ccc2Cl)c1.O=C(O)C(=O)O (centres unmarked),-42
4,O=C(NCCc1ccco1)C(=O)NCC1OCCCN1S(=O)(=O)c1ccccc1 (centres unmarked),-1.76
5,COC(=O)C1CCN(Cc2cn(Cc3ccccc3)nc2-c2cc3ccccc3o2)CC1,-75.9
6,C=CCn1c(SCc2ccccc2C#N)nnc1-c1ccccc1O,-23.7
7,Cc1cc(C)c2[nH]c(=O)c(CN(CC3CCCO3)C(=S)NCc3ccco3)cc2c1 (centres unmarked),-4.81
8,COc1ccc(OC)c(-n2cnc3cc(C(=O)O)ccc32)c1,3.06
9,OC(CN1CCN(c2ccc(F)cc2)CC1)c1ccc(Cl)cc1 (centres unmarked),-37.9
10,CCOc1ccc(S(=O)(=O)Nc2ccc(C(=O)NCC3(N4CCCCC4)CCCCC3)cc2)cc1,-45.8
11,Cc1cc(C)c2nc(-n3nc(C)cc3N)cc(C)c2c1,20
12,CC1CCN(c2nc3ccc(C(=O)NCCCN4CCCCC4)cc3s2)CC1,-50
13,CC(C)(C)C(=O)Nc1ccc(-c2cc3cc(Cl)ccc3o2)cc1,8.12
14,N#C/C(=C(\O)Cc1ccccc1)c1nc2ccccc2[nH]1,15.6
15,COc1ccc(Cl)cc1NC(=O)CN1CCC(n2nnc3cc(C)ccc32)CC1,-24.2
16,CCc1cc(=O)oc2cc(OCC(=O)NCCCN3CCOCC3)c(Cl)cc12,4.59
17,CCOC(=O)c1ccc(S(=O)(=O)N2CCN(CC(O)COc3cccc(C(C)=O)c3)CC2)cc1.O=C(O)C(=O)O (centres unmarked),-6.64
18,CCc1ccc(CN2CCC(n3nccc3NC(=O)c3ccc4c(c3)OCO4)CC2)cc1,-72
19,O=C(c1ccc(-c2cccc(C(F)(F)F)c2)o1)N1CCN(c2ccccc2O)CC1,17.1
20,COCCNC(=O)c1cn(C)c2ccc(S(=O)(=O)N3CCCCC3)cc2c1=O,11.1
21,Cc1c(NC(NC(=O)CF)C(Cl)(Cl)Cl)c(=O)n(-c2ccccc2)n1C (centres unmarked),4.94

row,SMILES,"hERG current change (%, negative = inhibition) at 10uM [%]"
1,CC(=O)N1CCC(N2CCCC(C(=O)c3cccc(Cl)c3)C2)CC1 (centres unmarked),5.55
2,CC/C=C/C(=O)N1CC2(CC(c3cccc(NC(=O)CC)c3)=NO2)C[C@H]1C(N)=O (some centres unmarked),13.6
3,COC(=O)c1cccc(NC(=O)CSc2nnc(C)n2C)c1,26
4,CCOc1cc(C)c(C(C)C)cc1S(=O)(=O)n1cnc(C)c1,-18.7
5,COC(=O)C(C)Sc1ccc2nnc(-c3cccc(F)c3)n2n1 (centres unmarked),-58
6,O=C(CSc1nnc(NC(=O)c2ccccc2C(=O)O)s1)Nc1ccccc1Cl,24
7,Br.N=c1n(CCN2CCOCC2)c2ccccc2n1CC(=O)c1cccc([N+](=O)[O-])c1,-42.2
8,COc1ccc(C2C(C#N)=C(N)Oc3c2c(C)nn3-c2ccccc2)cc1Cn1nc(C)c([N+](=O)[O-])c1C (centres unmarked),-4.96
9,Cl.Nc1nc(N2CCCCC2)nc2ccccc12,-45.8
10,CCN1CCN(c2ccc(S(=O)(=O)N3CCCC3)cn2)CC1,16.2
11,O=C(NCc1ccco1)/C(=C/c1ccco1)NC(=O)c1ccccc1,4.34
12,Cc1ccc2c(c1)NC(=O)C(CC(=O)NCCCN1CCCC1)O2 (centres unmarked),12.6
13,Cc1ccc(CN2CC(C(=O)NCCC3=CCCCC3)CC2=O)cc1 (centres unmarked),-19.6
14,COc1cc(C(=O)NC(=S)Nc2ccc(NC(=O)c3ccco3)cc2)cc(OC)c1OC,-6.61
15,O=C(CN1CCN(S(=O)(=O)N2CCCCC2)CC1)Nc1cc(Cl)cc(Cl)c1,-32.5
16,CCn1cc(C(=O)NCc2ccco2)c(=O)c2cc(S(=O)(=O)N3CCCC3)ccc21,-4.37
17,COc1ccc(NS(=O)(=O)c2cc(-c3cnc(C4CC4)o3)ccc2C)cc1,6.02
18,CCOC(=O)c1ccc(NC(=O)c2sc3nc4n(c(=O)c3c2C)CCC4)cc1,8.82
19,CC(=O)c1ccc(OCC(O)CN2CCCC(C)C2)cc1.Cl (centres unmarked),-1.2
20,O=C(N/N=C/c1ccncc1)c1cc([N+](=O)[O-])cc([N+](=O)[O-])c1O,4.15

# — PMC4336329 (PLoS ONE, 2015)
